This is a sample that favours compounds with a hit; in the whole collection about 8.1% have one here.
MITF inh = blocks MITF activity | TRPM1 promoter luciferase, luminescence, 24 h | inhibition, % (test concentration not listed) | 0.28% of 37,000 active; in the data active = inhibition above about 85%; inconclusive = no clear call, values can overlap the other calls; inactive = below about 68%;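 note: human melanocyte line stably carrying TRPM1 promoter luciferase reporter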
NOMO-1 viab = STK33 inhibitor candidate reducing NOMO-1 cell viability. AID 2330. 7.5% of 37,000 active. NOMO-1 AML viability, CellTiter-Glo luminescence, 72 h. inhibition, % (no concentration beside the values); in the data active = inhibition above about 80%; inconclusive = no clear call, values can overlap the other calls
Hedgehog inh = Sonic Hedgehog pathway inhibition; Shh-LIGHT2 Gli-luciferase reporter, 30 h; inhibition, % (test concentration not listed); 2.1% of 22,000 active;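 active = mean inhibition across valid replicates above about 65%, limit read from the data; inconclusive = mean under the limit, yet half or more replicates past it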;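 note: pathway switched on by Shh-conditioned medium diluted 1 in 25 in low serum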
PD-1 reverse act = reversal of PD-1 mediated T-cell inhibition; primary human CD4 T cells, PD-L1 beads, CellTiter-Glo 96 h; activation, % (test concentration not listed); 29,000 tested, under 10 active; AID 2316; call rule not given here
A number is an active result; . = inactive; ? = inconclusive; / = not tested or not shown.

SMILES | MITF inh | NOMO-1 viab | Hedgehog inh | PD-1 reverse act
COc1ccc(CN(C)C[C@H]2Oc3ccc(NS(=O)(=O)c4ccc(F)cc4)cc3CC(=O)N([C@H](C)CO)C[C@H]2C)cc1 | . | . | / | .
C[C@@H]1CN([C@H](C)CO)C(=O)c2cc(NC(=O)Cc3cn(C)c4ccccc34)ccc2O[C@@H]1CN(C)Cc1ccc(-c2ccccc2)cc1 | . | 112 | / | /
N#Cc1c(/N=C/c2ccccc2)sc2c1CCCC2 | . | . | . | .
COc1ccc(CN(C)C[C@@H]2Oc3c(NC(=O)Nc4ccc(F)cc4)cccc3C(=O)N([C@H](C)CO)C[C@H]2C)cc1 | . | 94 | . | .
COC(=O)c1cc(C(=O)NCc2ccccc2OC)cc([N+](=O)[O-])c1 | . | . | / | .
CCCn1c2ccccc2c2nnc(Sc3ccc4nsnc4c3[N+](=O)[O-])nc21 | . | 104.6 | / | /
C[C@@H]1CN([C@@H](C)CO)C(=O)c2cc(NS(=O)(=O)c3ccccc3)ccc2O[C@@H]1CN(C)Cc1ccc(C(F)(F)F)cc1 | . | . | . | .
C[C@H]1CN([C@@H](C)CO)C(=O)Cc2cc(NS(=O)(=O)c3ccc(F)cc3)ccc2O[C@@H]1CN(C)Cc1ccc(C(F)(F)F)cc1 | . | 90 | . | /
C[C@H](CO)N1C[C@H](C)[C@@H](CN(C)Cc2ccc(Cl)c(Cl)c2)Oc2c(NC(=O)Nc3cccc4ccccc34)cccc2C1=O | . | 115 | . | .
COc1cc(O)c(C(=O)CCc2ccccc2)c(O)c1Cc1ccccc1O | 108 | ? | . | .
Cc1ccc(S(=O)(=O)N(C)C[C@@H]2Oc3ccc(NC(=O)C4CC4)cc3CC(=O)N([C@@H](C)CO)C[C@@H]2C)cc1 | . | 84.5 | / | .
Cc1ccc(S(=O)(=O)Nc2cccc3c2O[C@@H](CN(C)C(=O)Nc2ccc(C(F)(F)F)cc2)[C@@H](C)CN([C@H](C)CO)C3=O)cc1 | . | . | . | /
C[C@@H]1CN([C@H](C)CO)C(=O)c2cccc(NS(=O)(=O)c3ccccc3)c2O[C@@H]1CN(C)Cc1ccc(-c2ccccc2)cc1 | . | . | . | .
Cc1onc(-c2ccccc2)c1C(=O)Nc1cccc(S(=O)(=O)N(C)C)c1 | . | . | / | /
CCC(C)C1=NN(C(=O)c2ccccc2)C(O)(C(=O)OC)C1 (stereo not given) | . | . | . | .
CC(C)(C)c1ccc(-c2[nH]nc(NS(=O)(=O)c3ccccc3)c2Br)cc1 | . | ? | 95 | .
CCCc1c(C(=O)OCC)c(C(=O)OCC)c2c(-c3ccccc3)nc(N3CCOCC3)nn12 | . | ? | 78 | .
C[C@@H]1CCCCO[C@H](CN(C)C(=O)Nc2ccc(C(F)(F)F)cc2)[C@@H](C)CN([C@H](C)CO)C(=O)c2cc(NS(=O)(=O)c3ccc(Cl)cc3)ccc2O1 | . | 120 | . | .
C=C1C(=O)O[C@@H]2C3O[C@]3(C)CC/C=C(/C)CC[C@@H]12 (stereo not given in full) | . | 107.5 | 67.5 | /
C[C@@H]1CN([C@@H](C)CO)C(=O)c2cccc(NC(=O)Nc3ccc(C(F)(F)F)cc3)c2O[C@@H]1CN(C)S(=O)(=O)c1ccc(Cl)cc1 | 87 | 122 | ? | .
O=C(Nc1ccc(S(=O)(=O)Nc2nccs2)cc1)C1c2ccccc2Oc2ccccc21 | . | . | / | /
CCOC(=O)c1c(CSc2nc(C)ccc2C#N)oc2ccc(OC(C)=O)cc12 | . | 117 | 100 | .
C[C@H](CO)N1C[C@H](C)[C@@H](CN(C)Cc2ccc(-c3ccccc3)cc2)Oc2ccc(NS(=O)(=O)c3ccc(F)cc3)cc2C1=O | . | . | . | .
C[C@H]1CN([C@@H](C)CO)C(=O)c2cc(NS(=O)(=O)c3ccc(F)cc3)ccc2O[C@H]1CN(C)Cc1ccc(-c2ccccc2)cc1 | . | . | / | .
C[C@@H]1CN([C@H](C)CO)C(=O)c2cc(NS(=O)(=O)c3ccc(F)cc3)ccc2O[C@H]1CN(C)Cc1ccc(-c2ccccc2)cc1 | . | 96.7 | / | .
SMILES | MITF inh | NOMO-1 viab | Hedgehog inh | PD-1 reverse act
C[C@@H]1CCCCO[C@@H](CN(C)C(=O)Nc2ccc(C(F)(F)F)cc2)[C@@H](C)CN([C@H](C)CO)C(=O)c2cc(NS(=O)(=O)c3ccccc3)ccc2O1 | . | . | ? | /
CCC(=O)c1ccc2c(c1)N(CC(C)N(C)C)c1ccccc1S2 (stereo not given) | . | 84.5 | . | /
C[C@@H]1CN([C@H](C)CO)C(=O)c2cc(NC(=O)Nc3ccc4c(c3)OCO4)ccc2O[C@H]1CN(C)Cc1ccncc1 | . | . | / | .
COc1ccc(C(=O)CC2(O)C(=O)N(Cc3ccccc3)c3ccc(Br)cc32)cc1[N+](=O)[O-] (stereo not given) | . | 110.6 | / | .
C[C@H](CO)N1C[C@H](C)[C@H](CN(C)Cc2ccc(Oc3ccccc3)cc2)Oc2ccc(NC(=O)Nc3ccc(F)cc3)cc2C1=O | . | . | . | .
Nc1nonc1-c1nc2ccccc2n1CC(=O)Nc1cccc(Cl)c1Cl | . | 119 | / | /
C[C@@H]1CN([C@@H](C)CO)C(=O)c2cccc(NC(=O)c3nc4ccccc4s3)c2O[C@@H]1CN(C)Cc1ccc(C(=O)O)cc1 | . | . | . | .
C=CC1(C)C=C2CCC3C(C)(C)C(O[C@@H]4O[C@@H](CO)[C@H](O)[C@H]4O)CCC3(C)C2CC1O[C@@H]1O[C@H](CO)[C@@H](O)[C@H](O)[C@H]1O (stereo not given in full) | / | / | 99 | /
Cc1ccc(S(=O)(=O)Nc2cccc3c2O[C@@H](CN(C)Cc2ccc(-c4ccccc4)cc2)[C@@H](C)CN([C@@H](C)CO)C3=O)cc1 | . | 91 | . | .
C[C@@H]1CN([C@H](C)CO)C(=O)c2cc(NS(=O)(=O)c3ccc(F)cc3)ccc2O[C@@H]1CN(C)Cc1ccc(-c2ccccc2)cc1 | . | 118.3 | / | .
O=C1NN=C(c2ccccc2)/C1=C1\OC(c2ccccc2)=CS1 | . | 138.8 | . | .
C=C1C(=O)O[C@@H]2/C=C(\CO)CCC/C(C)=C/[C@H](O)C12 (stereo not given in full) | . | 116.1 | . | .
COc1cccc2oc3c(c(=O)c12)C(C(=O)O)=CC(CO)=CO3 | . | . | . | .
O=C(COc1ccc([N+](=O)[O-])cc1)Nc1ccc(-c2nc3ccccc3s2)c(Cl)c1 | . | . | / | .
CN(C)/C=C/C(=O)c1ccc2c(c1)CCO2 | . | 110 | . | .
O=C(COc1ccc([N+](=O)[O-])cc1)Nc1cccc(O)c1 | . | . | / | .
CCc1cc(C(c2ccc(Cl)cc2)N2CCN(CCO)CC2)c(NC(=O)c2ccccc2)s1 (stereo not given) | . | 117 | 81 | .
Cc1ccc(S(=O)(=O)Nc2cccc3c2O[C@H](CN(C)Cc2ccc(Oc4ccccc4)cc2)[C@@H](C)CN([C@H](C)CO)C3=O)cc1 | . | 99 | . | .
CCN(CC)CCOc1ccccc1 | . | . | . | .
Cc1scc(C(=O)Nc2cccc(Cn3cccn3)c2)c1-c1ccccc1 | . | . | / | .
Cn1c(-c2ccc(Cl)cc2)cs/c1=N\C(=S)NCCc1ccccc1 | . | . | 91.1 | .
C[C@@H]1CN([C@H](C)CO)C(=O)c2cc(NC(=O)Nc3ccccc3)ccc2O[C@H]1CN(C)Cc1ccc(-c2ccccc2)cc1 | . | 116 | / | .
C[C@@H]1CN([C@H](C)CO)C(=O)c2cccc(NC(=O)Nc3ccc(F)cc3)c2O[C@@H]1CN(C)Cc1ccc(Cl)c(Cl)c1 | . | . | . | .
C[C@@H]1CN([C@@H](C)CO)C(=O)Cc2cc(NS(=O)(=O)c3ccc(F)cc3)ccc2O[C@@H]1CN(C)Cc1ccc(C(F)(F)F)cc1 | . | 103 | . | .
C[C@@H]1CN([C@H](C)CO)C(=O)Cc2cc(NC(=O)Nc3ccc(C(F)(F)F)cc3)ccc2O[C@@H]1CN(C)Cc1ccncc1 | . | ? | . | .
Cc1cccc2c1N(C)C(=O)C2(O)CC(=O)c1ccco1 (stereo not given) | . | 84 | / | .
